# Assay results from PubChem BioAssay (Tox21).
# Unmarked numbers belong to inactive results. Inconclusive results are not listed. Entries that show only a call come without a potency. The source made the active and inactive calls. Unless noted, the call rests on the fitted dose curve; in most records, active means well fitted curve in the direction sought with a large enough effect in the repeat runs; inconclusive means weak or mixed curves; inactive means no such curve, though single readings can be large; an effect the other way counts as inactive or inconclusive.
# Legend:
# [1] = qHTS assay to identify small molecule antagonists of the progesterone receptor (PR) signaling pathway - cell viability counter screen (AID 1346798); further: nearly all actives have a fitted effect of over 50% in size; further: potency means the concentration at half of the fitted maximal effect
# How it was run: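 HEK293T PR-UAS-bla, 2% charcoal-stripped FBS; 4 hr pre-plate; cpd + R5020, 16 h 37C; LiveBLAzer read first; then CellTiter-Glo 30 min RT, luminescence.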
# [2] = qHTS assay to identify small molecule agonists of the progesterone receptor (PR) signaling pathway - cell viability counter screen (AID 1346799; calls by dose curve; further: nearly all actives have a fitted effect of over 45% in size; further: potency means the concentration at half of the fitted maximal effect)
# How it was run: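 Luminescence from CellTiter-Glo, added after the beta-lactamase FRET read in the same wells, gave cytotoxicity in PR-UAS-bla HEK293T cells treated with compounds for 16 hr at 37C.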
# [3] = qHTS assay to identify small molecule antagonists of the TGF-beta/Smad signaling pathway - cell viability counter screen (AID 1346824); further: nearly all actives have a fitted effect of over 50% in size; further: potency means the concentration at half of the fitted maximal effect
# How it was run: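 Cytotoxicity counter-screen run in the same wells as the beta-lactamase Smad reporter read: CellTiter-Glo luminescence after 30 min at room temperature. HEK 293T SBE-bla cells had 5 hr compound exposure at 37 C with TGF-beta1 (0.25 ng/mL stock).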
# [4] = qHTS assay to identify small molecule agonists of the TGF-beta/Smad signaling pathway - cell viability counter screen (AID 1346829); further: nearly all actives have a fitted effect of over 45% in size; further: potency means the concentration at half of the fitted maximal effect
# How it was run: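 In parallel with the Smad reporter read, viability of HEK 293T cells stably carrying SBE-bla is quantified by ATP luminescence following 5 hr compound treatment.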
# [5] = qHTS assay to identify small molecule agonists of the TGF-beta/Smad signaling pathway (AID 1346859; active means well fitted activation curve with a large enough effect in the signal ratio in the repeat runs, not every such curve was filed as active; the % refers to the signal ratio; further: series mostly up to about 77 µM)
# How it was run: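 SBE-bla HEK 293T, 4,000 cells/well, plated o/n; cpd in DMSO, 5 hr, 37 C/5% CO2; B/G FRET substrate 2 hr RT; ex 405, em 460/530 nm.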
# [6] = molecular target: Thyrotropin-releasing hormone receptor (Homo sapiens) (UniProt P34981); experiment: qHTS assay to identify small molecule antagonists of the thyrotropin-releasing hormone receptor (TRHR) signaling pathway (AID 1346877; active means well fitted inhibition curve with a large enough effect in the repeat runs, not every such curve was filed as active; further: series mostly up to about 51 µM)
# Chain of Thyrotropin-releasing hormone receptor (Homo sapiens) (P34981 whole entry, looked up): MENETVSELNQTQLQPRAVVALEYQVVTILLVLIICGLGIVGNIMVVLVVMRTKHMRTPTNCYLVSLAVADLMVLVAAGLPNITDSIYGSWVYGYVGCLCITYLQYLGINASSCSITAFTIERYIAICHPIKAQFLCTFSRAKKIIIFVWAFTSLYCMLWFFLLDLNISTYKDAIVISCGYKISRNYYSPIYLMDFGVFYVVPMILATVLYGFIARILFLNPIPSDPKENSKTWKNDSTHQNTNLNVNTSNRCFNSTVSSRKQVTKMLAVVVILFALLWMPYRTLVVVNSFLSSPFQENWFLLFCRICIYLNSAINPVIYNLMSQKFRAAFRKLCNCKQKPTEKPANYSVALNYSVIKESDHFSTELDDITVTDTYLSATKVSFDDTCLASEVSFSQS
# How it was run: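 In this cell-based calcium flux format, HEK293 cells expressing TRHR received test compound for 5 min before the agonist TRH (1 nM final). Dye loading lasted 2 h at 37 °C.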
# [7] = molecular target: Thyrotropin-releasing hormone receptor (Homo sapiens) (UniProt P34981); experiment: qHTS assay to identify small molecule agonists of the thyrotropin-releasing hormone receptor (TRHR) signaling pathway (AID 1346891; calls by dose curve; further: series mostly up to about 58 µM)
# How it was run: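 Intracellular calcium rise, read as fluorescence every second for 3 min, served as the agonist signal in dye-loaded HEK293 cells expressing TRHR; each compound ran at 15 concentrations in triplicate.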
# [8] = Caspase-3/7 induction in HepG2 cells by small molecules, qHTS assay (AID 1346978); further: nearly all actives have a fitted effect of over 15% in size
# How it was run: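 Caspase-3/7 induction was measured by Caspase-Glo 3/7 luminescence (30 min, room temperature) after a 17 hr compound exposure of wild-type HepG2 cells seeded at 2,000 per well and pre-incubated 5 hr.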
# [9] = Caspase-3/7 induction in CHO-K1 cells by small molecules, qHTS cell viability counter screen (AID 1346979); further: nearly all actives have a fitted effect of over 35% in size; further: potency means the concentration at half of the fitted maximal effect
# How it was run: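 Cells (CHO-K1, wild type) are plated at 1,500 per well and incubated 5hr. Test compounds in DMSO are then pinned in, followed by 16hr at 37C and 5% CO2. Viability is read by CellTiter-Fluor fluorescence after 1hr.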
# [10] = Caspase-3/7 induction in CHO-K1 cells by small molecules, qHTS assay (AID 1346980); further: nearly all actives have a fitted effect of over 15% in size
# How it was run: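 Luminescent Caspase-Glo 3/7 read (30min, room temperature) quantified apoptosis induction. Cells were wild-type CHO-K1, treated with compound for 17hr at 37 C and 5% CO2.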
# [11] = molecular target: Nuclear receptor subfamily 1 group I member 2 (Homo sapiens) (UniProt O75469); experiment: Human pregnane X receptor (PXR) small molecule agonists, qHTS assay (AID 1346982); further: nearly all actives have a fitted effect of over 35% in size; further: potency means the concentration at half of the fitted maximal effect
# Chain of Nuclear receptor subfamily 1 group I member 2 (Homo sapiens) (O75469 whole entry, looked up): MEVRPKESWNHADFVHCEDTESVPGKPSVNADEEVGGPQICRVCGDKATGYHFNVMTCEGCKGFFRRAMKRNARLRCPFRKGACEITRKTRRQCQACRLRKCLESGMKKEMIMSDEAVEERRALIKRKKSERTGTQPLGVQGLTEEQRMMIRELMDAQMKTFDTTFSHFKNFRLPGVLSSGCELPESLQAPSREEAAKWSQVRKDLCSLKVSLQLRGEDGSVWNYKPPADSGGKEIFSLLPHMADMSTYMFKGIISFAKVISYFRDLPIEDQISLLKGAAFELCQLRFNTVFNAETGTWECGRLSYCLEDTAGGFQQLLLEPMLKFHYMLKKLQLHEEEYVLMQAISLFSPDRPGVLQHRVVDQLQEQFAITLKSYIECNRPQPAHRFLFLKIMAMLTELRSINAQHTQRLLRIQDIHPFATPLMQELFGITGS
# How it was run: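 Luminescence (ONE-Glo, 30 min RT) after 24 hr compound exposure of PXR-Luc HepG2 cells; cells rested 5 hr post-plating in 5% charcoal-stripped FBS medium.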
# [12] = molecular target: Nuclear receptor subfamily 1 group I member 2 (Homo sapiens) (UniProt O75469); experiment: CYP3A4 induction through human pregnane X receptor (PXR) by small molecules, qHTS assay (AID 1346984); further: nearly all actives have a fitted effect of over 40% in size
# How it was run: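 DPX-2 reporter cells; 24h cpd, 37C; Luciferin-IPA 3uM final x3h; One-Glo 30 min RT; lumi read.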
# [13] = molecular target: Nuclear receptor subfamily 1 group I member 2 (Homo sapiens) (UniProt O75469); experiment: Human pregnane X receptor (PXR) activation by small molecules, qHTS assay (AID 1346985); further: nearly all actives have a fitted effect of over 40% in size
# How it was run: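 DPX-2 cells (HepG2 co-transfected with a PXR response element and a CYP3A4-promoter luciferase construct) were seeded at 2,000 per well, rested 5 hr at 37C, then exposed to DMSO-dissolved compounds for 24 hr. Activation was read as luciferase luminescence.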
# [14] = molecular target: Cytochrome P450 2D6 (Homo sapiens) (UniProt P10635); experiment: Cytochrome P450 Family 2 Subfamily D Member 6 (CYP2D6) small molecule antagonists: luciferase reporter qHTS assay (AID 1671196); further: nearly all actives have a fitted effect of over 50% in size; further: potency means the concentration at half of the fitted maximal effect
# Chain of Cytochrome P450 2D6 (Homo sapiens) (P10635 whole entry, looked up): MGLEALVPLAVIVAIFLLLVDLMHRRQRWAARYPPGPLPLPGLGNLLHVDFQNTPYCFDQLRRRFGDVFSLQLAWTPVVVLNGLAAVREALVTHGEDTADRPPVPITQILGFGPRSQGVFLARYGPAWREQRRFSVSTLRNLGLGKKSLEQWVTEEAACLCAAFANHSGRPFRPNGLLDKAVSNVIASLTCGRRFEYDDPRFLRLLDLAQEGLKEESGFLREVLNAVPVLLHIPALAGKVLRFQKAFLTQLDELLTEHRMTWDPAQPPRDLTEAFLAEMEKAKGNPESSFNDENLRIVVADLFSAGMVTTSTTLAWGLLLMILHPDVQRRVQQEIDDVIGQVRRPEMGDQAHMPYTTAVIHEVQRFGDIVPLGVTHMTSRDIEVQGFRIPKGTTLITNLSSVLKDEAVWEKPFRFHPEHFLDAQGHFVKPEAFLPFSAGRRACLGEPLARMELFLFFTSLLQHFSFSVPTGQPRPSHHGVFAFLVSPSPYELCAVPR
# How it was run: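 Inhibition of CYP2D6 was gauged by loss of luminescence, since light produced tracks the luciferin generated from a proluciferin substrate. A 10 min room-temperature preincubation preceded 1 h NADPH-supported turnover.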
# [15] = molecular target: Cytochrome P450 2C9 (Homo sapiens) (UniProt P11712); experiment: Cytochrome P450 Family 2 Subfamily C Member 9 (CYP2C9) small molecule antagonists: luciferase reporter qHTS assay (AID 1671198); further: nearly all actives have a fitted effect of over 50% in size; further: potency means the concentration at half of the fitted maximal effect
# Chain of Cytochrome P450 2C9 (Homo sapiens) (P11712 whole entry, looked up): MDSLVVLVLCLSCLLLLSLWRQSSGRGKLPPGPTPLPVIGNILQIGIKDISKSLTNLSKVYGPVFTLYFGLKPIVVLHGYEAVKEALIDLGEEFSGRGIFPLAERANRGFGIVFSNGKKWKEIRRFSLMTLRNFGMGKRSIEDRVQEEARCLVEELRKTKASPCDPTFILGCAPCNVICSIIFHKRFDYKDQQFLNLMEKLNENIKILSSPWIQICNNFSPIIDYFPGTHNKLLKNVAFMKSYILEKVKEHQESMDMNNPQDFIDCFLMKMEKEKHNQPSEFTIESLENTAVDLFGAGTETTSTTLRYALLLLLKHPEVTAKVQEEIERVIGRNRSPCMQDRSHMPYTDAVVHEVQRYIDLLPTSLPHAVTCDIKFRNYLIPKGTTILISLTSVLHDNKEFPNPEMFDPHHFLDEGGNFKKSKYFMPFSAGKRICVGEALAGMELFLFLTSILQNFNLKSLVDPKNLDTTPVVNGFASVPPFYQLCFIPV
# How it was run: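 Enzyme-substrate mix preincubated with compound 10 min at room temperature; reaction started with NADPH regeneration solution, 1 h 37C. Luminescent luciferin product read after 20 min detection reagent.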
# [16] = molecular target: Cytochrome P450 1A2 (Homo sapiens) (UniProt P05177); experiment: Cytochrome P450 Family 1 Subfamily A Member 2 (CYP1A2) small molecule antagonists: luciferase reporter qHTS assay (AID 1671199); further: nearly all actives have a fitted effect of over 50% in size; further: potency means the concentration at half of the fitted maximal effect
# Chain of Cytochrome P450 1A2 (Homo sapiens) (P05177 whole entry, looked up): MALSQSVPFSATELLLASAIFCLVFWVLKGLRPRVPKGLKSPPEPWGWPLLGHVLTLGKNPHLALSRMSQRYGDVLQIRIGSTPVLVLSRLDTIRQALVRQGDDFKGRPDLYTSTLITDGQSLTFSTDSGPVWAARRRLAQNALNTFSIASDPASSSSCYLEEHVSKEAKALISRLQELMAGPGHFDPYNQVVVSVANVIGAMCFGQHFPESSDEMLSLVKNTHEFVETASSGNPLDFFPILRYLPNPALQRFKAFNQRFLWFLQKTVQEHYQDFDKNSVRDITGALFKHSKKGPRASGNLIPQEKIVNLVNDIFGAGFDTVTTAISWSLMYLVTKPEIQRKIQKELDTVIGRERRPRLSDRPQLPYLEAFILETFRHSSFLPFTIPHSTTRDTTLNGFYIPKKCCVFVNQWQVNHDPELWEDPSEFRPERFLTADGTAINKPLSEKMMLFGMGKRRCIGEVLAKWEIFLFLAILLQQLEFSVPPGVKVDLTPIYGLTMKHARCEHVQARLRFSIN
# How it was run: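 Signal from luciferin formed by CYP1A2 from a proluciferin substrate is read as luminescence, expressed in relative luminescence units. Compounds sit with enzyme 10 min, NADPH-driven reaction runs 1 h, all at room temperature.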
# [17] = Human pregnane X receptor (PXR) small molecule agonists, qHTS cell viability counter screen (AID 1346977); further: nearly all actives have a fitted effect of over 50% in size; further: potency means the concentration at half of the fitted maximal effect
# How it was run: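 PXR-Luc HepG2, 2,000 cells/well, 5% charcoal-stripped FBS; 5hr settle; cpd 24hr, 37C/5% CO2; CellTiter-Fluor at 23hr, read 1hr later (fluorescence).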
# [18] = Caspase-3/7 induction in HepG2 cells by small molecules, qHTS cell viability counter screen (AID 1346981); further: series mostly up to about 92 µM; nearly all actives have a fitted effect of over 30% in size
# How it was run: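 Counter screen for cytotoxicity: HepG2 exposed 16 hr to compounds, then CellTiter-Fluor viability signal (fluorescence, 1 hr reagent incubation).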
# [19] = molecular target: Cytochrome P450 2C19 (Homo sapiens) (UniProt P33261); experiment: Cytochrome P450 Family 2 Subfamily C Member 19 (CYP2C19) small molecule antagonists: luciferase reporter qHTS assay (AID 1671197); further: series mostly up to about 120 µM; nearly all actives have a fitted effect of over 65% in size
# Chain of Cytochrome P450 2C19 (Homo sapiens) (P33261 whole entry, looked up): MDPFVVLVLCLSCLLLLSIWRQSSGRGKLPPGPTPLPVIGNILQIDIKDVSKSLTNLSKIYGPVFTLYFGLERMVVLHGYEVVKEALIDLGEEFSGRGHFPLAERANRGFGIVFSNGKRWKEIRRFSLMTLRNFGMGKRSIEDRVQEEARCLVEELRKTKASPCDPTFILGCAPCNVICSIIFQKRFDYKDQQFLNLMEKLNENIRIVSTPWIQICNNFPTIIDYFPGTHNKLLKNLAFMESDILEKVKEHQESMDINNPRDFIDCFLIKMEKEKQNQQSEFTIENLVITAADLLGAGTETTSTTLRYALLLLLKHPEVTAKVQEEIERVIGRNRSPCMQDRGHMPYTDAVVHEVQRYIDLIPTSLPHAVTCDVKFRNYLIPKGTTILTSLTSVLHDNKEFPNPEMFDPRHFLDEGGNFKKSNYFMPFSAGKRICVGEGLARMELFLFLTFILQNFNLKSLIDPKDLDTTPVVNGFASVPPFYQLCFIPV
# How it was run: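 Compounds were tested on CYP2C19 activity via proluciferin conversion to luciferin. The 37C, 1 h reaction followed NADPH addition; detection reagent stopped it.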
# [20] = molecular target: Nuclear receptor subfamily 1 group I member 2 (Rattus norvegicus) (UniProt Q9R1A7); experiment: Rat pregnane X receptor (rPXR) activation by small molecules, qHTS assay (AID 1346983); conditions: rPXR luciferase reporter cells, One-Glo luminescence, 24 h; max activation: active compounds read high; further: nearly all actives have a fitted effect of over 20% in size
# Chain of Nuclear receptor subfamily 1 group I member 2 (Rattus norvegicus) (Q9R1A7 whole entry, looked up): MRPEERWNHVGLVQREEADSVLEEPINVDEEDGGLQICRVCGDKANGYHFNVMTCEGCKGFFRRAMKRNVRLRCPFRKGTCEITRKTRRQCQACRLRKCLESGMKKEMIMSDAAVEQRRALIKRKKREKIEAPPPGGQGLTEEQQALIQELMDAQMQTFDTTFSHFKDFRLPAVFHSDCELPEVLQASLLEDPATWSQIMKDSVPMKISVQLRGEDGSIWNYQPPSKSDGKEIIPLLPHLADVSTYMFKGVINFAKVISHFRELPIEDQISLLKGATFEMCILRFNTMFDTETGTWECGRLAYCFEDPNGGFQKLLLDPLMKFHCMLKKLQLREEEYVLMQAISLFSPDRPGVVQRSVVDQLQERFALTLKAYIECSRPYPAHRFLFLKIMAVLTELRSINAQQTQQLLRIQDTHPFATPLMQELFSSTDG
# How it was run: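 Luminescent readout (One-Glo luciferase, 30 min room temperature) followed 24 hr compound treatment at 37 C of rPXR cells plated 2,000 per well and preincubated 5hr; qHTS format with compounds delivered in DMSO.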
Compound,Potency [1],Potency [2],Potency [3],Potency [4],Potency [5],Potency [6],Potency [7],Potency [8],Potency [9],Potency [10],Potency [11],Potency [12],Potency [13],Potency [14],Potency [15],Potency [16],Potency [17],Potency [18],Potency [19],max activation [20] [%]
CCCCOc1ccc(C(=O)CCN2CCCCC2)cc1,inactive,inactive,inactive,inactive,inactive,inactive,inactive,inactive,29.8 µM (active),inactive,6.68 µM (active),inactive,inactive,5.49 µM (active),17.4 µM (active),inactive,–,–,–,–
CC(=O)OC1CCCCC1,inactive,inactive,inactive,–,inactive,inactive,inactive,inactive,inactive,inactive,inactive,–,–,inactive,–,inactive,inactive,inactive,inactive,–
C=CC(=O)OCCOCC(CC)(COCCOC(=O)C=C)COCCOC(=O)C=C,63.7 µM (active),63.7 µM (active),inactive,inactive,inactive,–,–,inactive,8.02 µM (active),–,28.4 µM (active),–,–,–,26.3 µM (active),–,63.7 µM (active),–,–,–
CCOC(=O)CN,inactive,inactive,inactive,inactive,inactive,–,–,inactive,inactive,inactive,inactive,–,–,–,inactive,inactive,inactive,–,inactive,–
CC=O,32 µM (active),45.3 µM (active),25.7 µM (active),28.8 µM (active),–,–,–,–,4.03 µM (active),–,4.53 µM (active),–,–,8.34 µM (active),inactive,37.2 µM (active),5.7 µM (active),inactive,–,–
CN1[C@@H]2CC[C@H]1CC(OC(=O)C(CO)c1ccccc1)C2 (stereo not given in full),inactive,61.1 µM (active),inactive,inactive,inactive,–,–,inactive,inactive,inactive,–,–,–,–,–,–,inactive,–,–,-0.936
